Screening data: PubChem, several laboratories
HIV RNase H inh-1: blocks HIV-1 RNase H cleavage of RNA/DNA duplex | inhibition, % at 10 µM | P04585 | RT-RNase H RNA/DNA duplex cleavage, fluorescence | actives 1.9% (n = 65,000); in the data active = inhibition above about 50%
RmlCD inh mix: mixture blocks RmlC and RmlD coupled enzyme activity; RmlC/RmlD coupled enzyme inhibition, 384-well mixture HTS; inhibition, % at 5.5 µM; actives 0.39% (n = 110,000); AID 1532; in the data active = inhibition above about 30%, passing the limit was not always enough; inconclusive = no clear call, values can overlap the other calls
HIV RNase H inh-2: confirmation of HIV-1 reverse transcriptase RNase H inhibitors; shares compounds with HIV RNase H inh-1; Recombinant RT RNase H, fluorescent RNA/DNA duplex cleavage; inhibition, % at 10 µM; actives 39% (n = 1,000); AID 651; in the data active = inhibition above about 48%; inconclusive = no clear call, values can overlap the other calls
* hit, by the source's call; ? = inconclusive; . = no result shown. The sample as a whole holds a higher share of hits than the screen did.

SMILES	HIV RNase H inh-1	RmlCD inh mix	HIV RNase H inh-2
Cc1scc(C(=O)N/N=C/c2ccco2)c1C	.	9	.
O=C(c1ccc(F)cc1)C1CCN(C(=O)N2CCOCC2)CC1	7	2	.
O=C(O)C(O)c1ccco1 (stereo not drawn)	57*	.	48
COc1cccc(-c2cc(C(F)(F)F)n3ncc(C(=O)NCC4CCCO4)c3n2)c1 (stereo not drawn)	-22	8	.
Cc1ccc(-n2c(N)c(C(N)=O)sc2=S)cc1	95*	-1	64*
Cc1cccc(-c2csc(NC(=O)c3cnccn3)c2C(=O)OC(C)C)c1	.	5	.
O=C1CNCc2[nH]c3ccccc3c2N1c1ccccc1	-37	7	.
O=C(N/N=C1/CN2CCC1CC2)c1cccc(O)c1	.	7	.
CCc1ccc(NC(=O)C(CC)Sc2nc3cc4c(cc3c(=O)n2Cc2ccco2)OCO4)cc1 (stereo not drawn)	.	13	.
Cc1noc(C)c1COc1cccc(C(=O)OCC(=O)N2CC(=O)Nc3ccccc32)c1	-19	9	.
N#Cc1c(N)[nH]c(=S)c(C#N)c1-c1ccccc1	82*	4	-5
CSc1ccc(C2C(C#N)=C(N)Oc3c2ccc(=O)c2c(C)oc(C)c32)cc1 (stereo not drawn)	61*	3	67*
CCOc1ccc(C2C(C#N)=C(N)Oc3c2c(=O)oc2ccccc32)cc1 (stereo not drawn)	.	-19	.
Cc1ccc(C(=O)CCNc2cccc(Br)c2)o1	-61	11	.
COc1ccc(S(=O)(=O)N2CCN(C(=O)c3ccco3)CC2)cc1OC	.	6	.
O=c1c2[nH]c3ccccc3c2ncn1CCN1CCCCC1	78*	-4	37
CS(=O)(=O)c1ccc(CNC(=O)[C@]2(C(F)(F)F)C[C@H](CCc3ccccc3)CCCO2)cc1	.	-6	.
COc1ccccc1NC(=O)C12CC3CC(C1)CC(c1ccc(C)cc1)(C3)C2	.	-8	.
Cc1cccc(Nc2ncc3c(n2)CC(C)CC3=O)c1 (stereo not drawn)	-13	-11	.
C=CCc1c(C)nc(C)nc1N/N=C/c1ccc(F)cc1	.	-4	.
Cc1ccc(C(=O)NC2CCS(=O)(=O)C2)cc1S(=O)(=O)N1CCOCC1 (stereo not drawn)	-10	10	.
CCCCn1c(CN2C(=O)c3ccccc3C2=O)nc2ccccc2c1=O	90*	14	54*
Nn1c(-c2ccco2)n[nH]c1=S	49	-12	.
Nc1cc(Cl)ccc1N1CCOCC1	-16	5	.
CCOC(=O)C1Cc2cc3c(cc2C1=O)CC(C(=O)OCC)C3=O (stereo not drawn)	16	7	.
SMILES	HIV RNase H inh-1	RmlCD inh mix	HIV RNase H inh-2
N#Cc1c(N)sc(=S)c2c1CCCC2	67*	0	-6
O=C(Sc1nnnn1C1CCCCC1)c1cccs1	62*	7	40
Cn1cc(C2NC(=O)c3c(sc4c3CCCC4)N2)c2ccccc21 (stereo not drawn)	69*	.	?
CCOc1ccc(NC(=O)CSc2nc3ccccc3c(=O)n2CCNC(C)=O)cc1	-10	1	.
N#C/C(=C\c1ccc[nH]1)Sc1nc2ccccc2s1	-48	4	.
CCn1ncc(C2=NOC(C(=O)NCc3ccccc3)C2)c1C (stereo not drawn)	50*	-9	26
O=S1(=O)C=C(Sc2nnc(-c3ccccc3)o2)c2ccccc21	65*	.	21
CNC(=O)COC(=O)c1cc2c(C)nn(-c3ccc(F)cc3)c2s1	.	16	.
CCOC(=O)c1sc(=S)n(-c2ccccc2Cl)c1SC	.	23	.
Clc1cccc(-c2ccc(/C=N/n3cnnc3)o2)c1Cl	.	9	.
O=S(=O)(NCCOC12CC3CC(CC(C3)C1)C2)c1cccc2nsnc12	-12	-12	.
CC1CC(C)(C)NC(=S)S1 (stereo not drawn)	78*	-7	52*
Cc1ccc(NC(=O)Cn2nnc(C(=O)Nc3ccc(C)c(C)c3)c2N)cc1	67*	-17	59*
COc1cccc(-c2cc(C(=O)Nc3ccccc3SC)no2)c1	9	-11	.
O=C(c1ccc(F)cc1)C1CCN(C(=O)c2ccncc2)CC1	88*	-34	42
CCOC(=O)c1cccc(NC(=O)CSc2nnc(C)n2Cc2ccccc2)c1	16	-12	.
S=C(c1ccc(-c2cccc(Cl)c2)o1)N1CCOCC1	85*	-22	1
COC(=O)c1cc2ccccn2c2c(C(=O)OC)c(C(=O)OC)cc1-2	.	1	.
COCCN1Cc2cccc(C(=O)Nc3ccc(C)c(C)c3)c2C1=O	-6	-10	.
COC(=O)c1ccc(NS(=O)(=O)c2ccc(SC)cc2)cc1	5	-7	.
Cc1cccc(-n2ncc3c(Nc4ccc(F)cc4)ncnc32)c1	-19	4	.
CC[C@@]1(O)C(=O)OCc2c1cc1n(c2=O)Cc2cc3c(N)cccc3nc2-1	.	13	.
COc1ccc2c(C)cc(=O)oc2c1C	-10	-4	.
C[N+](C)(C)c1ccccc1	.	-4	.
O=c1[nH]c(=O)n(Cc2ccco2)c2c1C(C(F)(F)F)(C(F)(F)F)N=C(CCC1CCCCC1)N2	.	8	.
SMILES	HIV RNase H inh-1	RmlCD inh mix	HIV RNase H inh-2
Cc1nc(SCC(=O)c2ccccc2)n[nH]1	59*	-3	17
CCOc1ccc(C2CC(=O)NC(SC)=C2C#N)cc1 (stereo not drawn)	-8	-11	.
CC(O)c1nc2ccccc2n1CCOc1ccccc1 (stereo not drawn)	.	4	.
COc1ccc(OC)c(/C=N/c2oc(-c3ccco3)c(-c3ccco3)c2C#N)c1	58*	11	66*
COc1ccc(C(c2nnnn2CCc2ccccc2)N2CCN(C3CCCC3)CC2)cc1 (stereo not drawn)	6	-9	.
N#CC1=C2SCN(c3ccccc3)CN2C(=O)CC1c1c(Cl)cccc1Cl (stereo not drawn)	38	-10	.
COc1ccc2ccccc2c1C1CC(=O)N2CN(C3CCCCC3)CSC2=C1C#N (stereo not drawn)	82*	-8	60*
O=C(Nc1ccc2c(c1)oc1ccccc12)c1ccc2c(c1)OCO2	27	-6	.
COc1ccc(-c2ocnc2C(=O)Nc2ccccc2N2CCCCC2)cc1	76*	-23	45
CC1CCCCN1C(=O)CSc1nc(N)cc(=O)[nH]1 (stereo not drawn)	.	5	.
COc1cc(-c2nnc3sc(Cc4ccc(Cl)cc4)nn23)cc(OC)c1OC	56*	.	92*
CCOC(=O)c1cnc(SCC(=O)Nc2cc(OC)cc(OC)c2)nc1N	-3	7	.
Cc1ccc(NC(=O)CSc2nnc(-c3ccco3)c(-c3ccco3)n2)cc1	97*	-6	28
COc1ccc(S(=O)(=O)NC(C)C(=O)Nc2ccccc2C(F)(F)F)cc1 (stereo not drawn)	.	70	.
